Screening data (PubChem)
The list is not random: actives were taken first. Their share in the collection is about 12%.
Shiga inhibitor: Shiga toxin inhibition; Vero cells, Shiga toxin protein synthesis inhibition reporter; inhibition, % at 38.7 µM; actives 9.2% (n = 290,000); in the data active = inhibition mostly above about 28%, no sharp cut-off; inactive = mostly below about 43%; note: 0% is about no effect
MARV entry inh: Marburg virus entry inhibition; Potency, µM (titrated, usually from 37.8 µM), for inactives: at the top dose activity change, negative = inhibition, actives largely listed as inhibitors; actives 1.8% (n = 300,000); AID 540276; Marburg virus pseudotyped entry inhibition, cell reporter; calls by dose curve; tested in HEK293 cells; note: potency is the fitted concentration of half-maximal effect; % is set by controls: 0 for no effect and ±100 for the full control effect
CHX counter: counter-screen hit for Shiga toxin inhibitors, cycloheximide | cell reporter, cycloheximide protein synthesis inhibition counterscreen | max response, % | actives 12% (n = 300,000) | AID 2314; in the data active = max response mostly above about 13%, no sharp cut-off; inactive = mostly below about 14%; note: read at 38.3 µM for the half of the compounds with a filed dose; 0% is about no effect
Lassa entry inh: inhibitors of Lassa virus binding or cell entry; Lassa virus pseudotype entry inhibition, cell reporter; Potency, µM (highest dose often 37.9 µM), for the others: at the highest dose activity change, negative = inhibition, actives largely listed as inhibitors; actives 1.2% (n = 300,000); AID 540256; calls by dose curve; tested in HEK293 cells; note: potency is the fitted concentration of half-maximal effect; % is set by controls: 0 for no effect and ±100 for the full control effect; nearly all actives have a fitted effect of over 50% in size
Active calls of the source: *; [ ] = dose if it differs, or a comment.

What do the screens show for `O=C(c1ccco1)N1CCN(c2ncnc3scc(-c4ccc(F)cc4)c23)CC1`?
Shiga inhibitor: -15; MARV entry inh: inconclusive; CHX counter: -3; Lassa entry inh: inconclusive

How did CCC[C@H](NC(=O)[C@H](CC(C)C)N(C)C(=O)CNC(=O)[C@@H](NC(=O)[C@H](Cc1ccccc1)NC(=O)[C@H](CCCCN)NC(=O)[C@@H](N)CC(=O)O)C(C)C)C(N)=O do in these assays?
Shiga inhibitor: -12; CHX counter: -1

What do the screens show for `Nc1c([N+](=O)[O-])ccc(Oc2ccccc2)c1Cl`?
Shiga inhibitor: 26; CHX counter: 7

Results for CC(C)(C)C(=O)Nc1nc2c(s1)CN(Cc1ccccc1)CC2 ?
Shiga inhibitor: 67*; MARV entry inh: inconclusive; CHX counter: 44*; Lassa entry inh: 5%

What do the screens show for `O=C(Nc1cccc(S(=O)(=O)C(F)F)c1)c1ccc(S(=O)(=O)N2CCCCC2)cc1`?
Shiga inhibitor: -6; MARV entry inh: inconclusive; CHX counter: -3; Lassa entry inh: inconclusive

What do the screens show for `O=C(CC1Sc2ccccc2NC1=O)OCC(=O)N1CCc2ccccc21` (stereo not drawn)?
Shiga inhibitor: 92*; MARV entry inh: 6%; CHX counter: 32*; Lassa entry inh: 7%

How did CCc1ccc(NC(=O)C2CCCN2S(=O)(=O)c2ccc3c(c2)C(C)(C)C(=O)N3C)cc1 (stereo not drawn) do in these assays?
Shiga inhibitor: 7; CHX counter: 10

Results for CCCn1c(C)cc(C(=O)CSc2nc3ccccc3c(=O)n2Cc2ccco2)c1C ?
Shiga inhibitor: 57*; MARV entry inh: inconclusive; CHX counter: 49*; Lassa entry inh: inconclusive

Results for COc1ccc(C(CC(=O)NC(C)c2ccc(-c3ccccc3)cc2)NC(C)=O)cc1 (stereo not drawn) ?
Shiga inhibitor: 7; MARV entry inh: inconclusive; CHX counter: -4; Lassa entry inh: 4%

How did CCOc1ccc(OCc2ccc(C(=O)O)o2)cc1 do in these assays?
Shiga inhibitor: 60*; MARV entry inh: inconclusive; CHX counter: 33*; Lassa entry inh: inconclusive

Results for C/C(=N\NC(=O)c1cc(C)[nH]n1)c1ccc(-c2ccccc2)cc1 ?
Shiga inhibitor: 55*; MARV entry inh: inconclusive; CHX counter: 9; Lassa entry inh: inconclusive

Results for COc1cc(/C=N/NC(N)=S)ccc1OCc1ccc(C)cc1 ?
Shiga inhibitor: 66*; MARV entry inh: inconclusive; CHX counter: 30*; Lassa entry inh: inconclusive

What do the screens show for `Cc1ccccc1C(=O)Nc1ccccc1C(=O)N1CCC(C)CC1`?
Shiga inhibitor: -5; MARV entry inh: -13%[46.1 µM]; CHX counter: -6; Lassa entry inh: -20%[46.1 µM]

How did O=C(N/N=C/c1cccnc1)c1ccc(F)cc1 do in these assays?
Shiga inhibitor: 38; MARV entry inh: inconclusive; CHX counter: 11*; Lassa entry inh: inconclusive

Results for N#C/C(=N\Nc1ccc(Br)cc1)C(=N)N1CCOCC1 ?
Shiga inhibitor: 107*; CHX counter: 69*

How did Cc1ccc(NC(=O)CNC(=O)c2ccco2)c(Cl)c1 do in these assays?
Shiga inhibitor: 47*; CHX counter: 25*

How did CCCCOc1ccc(CC2CCC(=O)NC2=O)cc1 (stereo not drawn) do in these assays?
Shiga inhibitor: 3; MARV entry inh: 8%[46.1 µM]; CHX counter: 13*; Lassa entry inh: 8%

Results for COc1ccc(C2c3[nH]c4ccccc4c3CCN2C(=O)Cc2nonc2C)c(F)c1 (stereo not drawn) ?
Shiga inhibitor: 109*; CHX counter: 37*

How did Cc1ccc(NC(=O)c2ccc3c(c2)NC(=O)c2ccccc2S3)c(Cl)c1 do in these assays?
MARV entry inh: -7%[46.1 µM]

Results for COc1cccc(C(=O)Nc2cccc(OCC(=O)c3ccccc3)c2)c1 ?
Shiga inhibitor: 48; MARV entry inh: inconclusive; CHX counter: 21*; Lassa entry inh: -27%

How did Cn1c(SCC(=O)c2ccccc2)nnc1-c1cnccn1 do in these assays?
Shiga inhibitor: 59; MARV entry inh: inconclusive; CHX counter: 27*; Lassa entry inh: 0%

Results for CC(C)(C)c1cc(C(=O)Nc2ccc(F)cc2)n(Cc2ccc(F)cc2)n1 ?
Shiga inhibitor: 43*; CHX counter: 26*

Results for CC1=CCn2c(=O)c3ccccc3c(=O)n2C1 ?
Shiga inhibitor: 14; MARV entry inh: 44%; CHX counter: 11; Lassa entry inh: -6%[46.1 µM]

What do the screens show for `O=C(CSc1ccc2nnc(CCNC(=O)c3ccccc3)n2n1)Nc1ccccc1`?
Shiga inhibitor: -12; MARV entry inh: 5%[46.1 µM]; CHX counter: -2; Lassa entry inh: 6%[46.1 µM]

What do the screens show for `Cc1nc2ccc(NC(=O)N(C)c3ccccc3)cc2s1`?
Shiga inhibitor: 55*; MARV entry inh: 27%[46.1 µM]; CHX counter: 40*; Lassa entry inh: inconclusive

Results for COc1ccccc1NS(=O)(=O)c1cccc(C(=O)N/N=C/c2ccc([N+](=O)[O-])o2)c1 ?
MARV entry inh: inconclusive; Lassa entry inh: 14µM*

What do the screens show for `CC(=O)Oc1ccc2c(c1)OC(c1ccccc1)CC21CC(C)(C)NC(=O)N1` (stereo not drawn)?
Shiga inhibitor: -17; MARV entry inh: inconclusive; CHX counter: -5; Lassa entry inh: -4%

What do the screens show for `Cc1ccc2c(c1)C1CN(C)CCC1N2Sc1ccccc1[N+](=O)[O-]` (stereo not drawn)?
Shiga inhibitor: -9; MARV entry inh: inconclusive; CHX counter: -7; Lassa entry inh: 7.1µM*

How did O=C(Nc1ccccc1)Nc1nnc(-c2ccccc2)s1 do in these assays?
Shiga inhibitor: 9; CHX counter: 19

How did O=C(CNC(=O)C1CCCCC1)OCC(=O)c1ccc(Br)cc1 do in these assays?
Shiga inhibitor: 56*; CHX counter: 41*

Results for CSc1cccc(CNC(=O)C2CCC(=O)N(CCCN3CCCC3=O)C2)c1 (stereo not drawn) ?
Shiga inhibitor: -16; MARV entry inh: 20%; CHX counter: -11; Lassa entry inh: 8%

What do the screens show for `C=Cn1cc[n+](CC(=O)c2ccc(-c3ccccc3)cc2)c1`?
MARV entry inh: 12%[46.1 µM]; CHX counter: -1; Lassa entry inh: -24%[46.1 µM]

How did COc1ccc(C(=O)N2CCc3cc(OC)c(OC)cc3C2c2ccc(OC)c(OC)c2)cc1 (stereo not drawn) do in these assays?
Shiga inhibitor: -15; MARV entry inh: inconclusive; CHX counter: -2; Lassa entry inh: 5µM*

Results for Cc1noc(NS(=O)(=O)c2ccc(N/C=C\C(=O)c3cccc4ccccc34)cc2)c1C ?
Shiga inhibitor: 40; MARV entry inh: inconclusive; CHX counter: 12; Lassa entry inh: -1%
